Structures are written as SMILES. The campaign covered roughly 39,000 compounds. About 220 (0.56%) showed activity. Shown is part of a subset that was picked to be rich in actives.
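Also: Wild-type cells incubated without shaking, value is the mean of two biological replicates.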

In this test the test system is Escherichia coli K-12 BW25113. As to the kind of experiment: relative growth (OD600 normalised to plate interquartile mean) (fraction); higher = less growth inhibition, active = 0.2 or less. Particulars: 50 µM; LB; incubation time: overnight (16-24 h).
Take `CNC[C@@H]1Oc2cc(C#CCN(C)C)ccc2S(=O)(=O)N([C@@H](C)CO)C[C@H]1C`: the relative growth was 0.981 (inactive). Consider `C[C@H]1CN([C@@H](C)CO)S(=O)(=O)c2ccc(Br)cc2O[C@@H]1CN(C)C(=O)c1cccnc1`, for which the relative growth is 0.972 (inactive). In the case of `C[C@@H]1CN([C@H](C)CO)C(=O)c2cccc(NS(=O)(=O)c3ccc(Cl)cc3)c2O[C@H]1CN(C)C(=O)Nc1cccc2ccccc12`, the relative growth was 1.02 (inactive). For the compound `CCOC(=O)CCC(=O)OC1C(OC2C(C)C(OC3CC(C)(OC)C(O)C(C)O3)C(C)C(=O)OC(CC)C(C)(O)C(O)C(C)C(=O)C(C)CC2(C)O)OC(C)CC1N(C)C` (stereo unspecified), the relative growth is 0.709 (inactive). As for `COCCCNC(=O)[C@@H]1c2ccccc2C(=O)N(Cc2cc(C(F)(F)F)cc(C(F)(F)F)c2)[C@H]1c1ccc(CO)cc1`, the relative growth is 0.859 (inactive). `Cc1noc(C)c1S(=O)(=O)N(C)C[C@@H]1Oc2ccc(NS(C)(=O)=O)cc2CC(=O)N([C@@H](C)CO)C[C@H]1C`: the relative growth was 1.01 (inactive).

For `Cc1nc(CN)c(C)o1`, the relative growth is 0.995 (inactive). As to `Cc1noc(C)c1NC(=O)N(C)C[C@H]1Oc2ccc(NS(=O)(=O)c3c(C)noc3C)cc2CC(=O)N([C@@H](C)CO)C[C@@H]1C`, the relative growth is 0.985 (inactive). With `C[C@@H]1CCCCO[C@H](CN(C)Cc2ccncc2)[C@H](C)CN([C@H](C)CO)C(=O)c2cc(NC(=O)Nc3ccccc3)ccc2O1`, the relative growth is 0.834 (inactive). For the compound `CNC1C(OC2C(OC3C(O)C(O)C(NC(=N)N)C(O)C3NC(=N)N)OC(C)C2(O)CO)OC(CO)C(O)C1O.O=S(=O)(O)O` (stereo unspecified), the relative growth was 0.0643 (active). The same measure for `CC[C@@H](C)CCCC(=O)N[C@@H](CCN)C(=O)N[C@H](C(=O)N[C@@H](CCN)C(=O)N[C@H]1CCNC(=O)[C@H]([C@@H](C)O)NC(=O)[C@H](CCN)NC(=O)[C@H](CCN)NC(=O)[C@H](CC(C)C)NC(=O)[C@@H](CC(C)C)NC(=O)[C@H](CCN)NC1=O)[C@@H](C)O`: 0.262 (inactive); for `O=C(CCCCCC(=O)N/N=C/[C@H](O)[C@@H](O)[C@H](O[C@@H]1O[C@H](CO)[C@H](O)[C@H](O)[C@H]1O)[C@H](O)CO)NO`: 1.01 (inactive); for `CC(C)[C@@H](CC[C@@H](C)[C@H]1CC[C@H]2[C@@H]3[C@H](O)C[C@H]4C[C@@H](NCCCNCCCCN)CC[C@]4(C)[C@H]3CC[C@]12C)OS(=O)(=O)O`: 0.137 (active). `C[C@@H]1CN([C@@H](C)CO)C(=O)Cc2cc(NC(=O)Cc3cn(C)c4ccccc34)ccc2O[C@H]1CN(C)Cc1ccc(C(F)(F)F)cc1`: the relative growth was 1.02 (inactive). The result for `NC[C@H]1O[C@H](O[C@@H]2[C@H](O)[C@@H](O[C@H]3O[C@H](CO)[C@@H](O)[C@H](N)[C@H]3O)[C@H](N)C[C@@H]2N)[C@H](O)[C@@H](O)[C@@H]1O` reads 0.983 (inactive).

Take `CS(=O)(=O)c1ccc(C(O)C(CO)NC(=O)C(Cl)Cl)cc1` (stereo unspecified): the relative growth was 0.375 (inactive). The result for `COc1ccc(-c2cnc3c(c2)C(=O)N([C@H](C)CO)C[C@H](C)[C@@H](CN(C)S(=O)(=O)c2ccc(OC)cc2)O3)cc1` reads 1 (inactive); that for `CCCCCCCCCCCCCCCC(=O)OC[C@@H](NC(=O)C(Cl)Cl)[C@H](O)c1ccc([N+](=O)[O-])cc1`, 1.03 (inactive). Consider `CC[C@@H]1OC(=O)[C@H](C)[C@@H](O[C@H]2C[C@@](C)(OC)[C@@H](O)[C@H](C)O2)[C@H](C)[C@@H](O[C@@H]2O[C@H](C)C[C@H](N(C)C)[C@H]2O)[C@](C)(O)C[C@@H](C)/C(=N\OCOCCOC)[C@H](C)[C@@H](O)[C@]1(C)O`, for which the relative growth is 0.165 (active).

Turning to `NCCC(O)C(=O)NC1CC(N)C(OC2OC(CN)C(O)C(O)C2O)C(O)C1OC1OC(CO)C(O)C(N)C1O.O` (stereo unspecified), the relative growth is 0.0465 (active). As to `CC[C@H]1OC(=O)C[C@@H](O)[C@H](C)[C@@H](O[C@@H]2O[C@H](C)C[C@H](N(C)C)[C@H]2O)[C@@H](CC=O)C[C@@H](C)C(=O)/C=C/[C@]2(C)O[C@H]2[C@@H]1C`, the relative growth was 0.149 (active). `C[C@H](CO)N1C[C@H](C)[C@H](CN(C)CC2CC2)Oc2ccc(NS(=O)(=O)c3cn(C)cn3)cc2CC1=O`: the relative growth is 0.99 (inactive). Turning to `C[C@@H](O)[C@H]1C(=O)N2C(C(=O)O)=C(SCCNC=N)C[C@H]12`, the relative growth was 1.01 (inactive). The same measure for `CC[C@H]1OC(=O)[C@H](C)[C@@H](O[C@H]2C[C@@](C)(OC)[C@@H](O)[C@H](C)O2)[C@@H](C)[C@@H](O[C@H]2O[C@H](C)C[C@H](N(C)C)[C@H]2O)[C@](C)(O)C[C@@H](C)C(=O)[C@H](C)[C@@H](O)[C@]1(C)O`: 0.375 (inactive); for `OC[C@@H](O)[C@@H](O)[C@@H](O)[C@@H](O)[C@@H](O)CO`: 1 (inactive).

`C[C@@H]1CN([C@@H](C)CO)C(=O)c2cc(NC(=O)C3CCCCC3)ccc2O[C@@H](C)CCCCO[C@H]1CN(C)Cc1ccc(C(=O)O)cc1`: the relative growth was 0.977 (inactive).

On to `C[C@H](CO)N1C[C@H](C)[C@@H](CN(C)S(C)(=O)=O)Oc2c(NC(=O)Nc3ccc4c(c3)OCO4)cccc2C1=O`, for which the relative growth was 0.991 (inactive). Take `CCCCCCCCCCCCCCCCCCCC(=O)N[C@H]1CC[C@@]2(C)[C@@H](C1)C[C@@H](O)[C@@H]1[C@@H]2C[C@H](O)[C@]2(C)[C@@H]([C@H](C)CCC(=O)O)CC[C@@H]12`: the relative growth was 1.02 (inactive). The result for `CC(=O)N[C@H]1CC[C@@H](CCNC(=O)C2CC2)O[C@H]1CO` reads 0.943 (inactive).

On to `CN[C@@H]1[C@H](O[C@H]2[C@H](O[C@@H]3[C@@H](O)[C@H](O)[C@@H](NC(=N)N)[C@H](O)[C@H]3NC(=N)N)O[C@@H](C)[C@]2(O)CO)O[C@@H](CO)[C@H](O)[C@H]1O.CN[C@@H]1[C@H](O[C@H]2[C@H](O[C@@H]3[C@@H](O)[C@H](O)[C@@H](NC(=N)N)[C@H](O)[C@H]3NC(=N)N)O[C@@H](C)[C@]2(O)CO)O[C@@H](CO)[C@H](O)[C@H]1O`, for which the relative growth was 0.11 (active). In the case of `O=C(C[C@@H]1CC[C@@H]2[C@H](COC[C@H](O)CN2S(=O)(=O)c2ccccc2)O1)NCc1ccc2c(c1)OCO2`, the relative growth is 0.99 (inactive). For `CCOC(=O)c1c[nH]c(CC(C)=O)nc1=O`, the relative growth was 0.999 (inactive).

Regarding `CC(CCC(=O)O)C1CCC2C3C(O)CC4CC(O)CCC4(C)C3CCC12C` (stereo unspecified), the relative growth is 1.01 (inactive).

On to `CO[C@H]1C[C@@H]2CC[C@@H](C)[C@@](O)(O2)C(=O)C(=O)N2CCCC[C@H]2C(=O)O[C@H]([C@H](C)C[C@@H]2CC[C@@H](OP(C)(C)=O)[C@H](OC)C2)CC(=O)[C@H](C)/C=C(\C)[C@@H](O)[C@@H](OC)C(=O)[C@H](C)C[C@H](C)/C=C/C=C\C=C\1C`, for which the relative growth is 0.837 (inactive). The same measure for `NCC1OC(OC2C(N)CC(N)C(OC3OC(CO)C(O)C(N)C3O)C2O)C(N)C(O)C1O.O=S(=O)(O)O` (stereo unspecified): 0.0483 (active); for `CN(C)CC(=O)N[C@@H]1C=C[C@H](CC(=O)NCCN2CCCCC2)O[C@@H]1CO`: 0.999 (inactive). Take `C[C@@H]1CN([C@H](C)CO)C(=O)c2cc(NC(=O)c3ccncc3)ccc2O[C@@H](C)CCCCO[C@H]1CN(C)Cc1ccc(C(F)(F)F)cc1`: the relative growth was 1 (inactive). With `CCCNC(=O)N1C[C@H](C)[C@H](OC)CN(C)C(=O)c2ccc(NS(=O)(=O)CC(F)(F)F)cc2OC[C@H]1C`, the relative growth is 0.974 (inactive).

In the case of `CC[C@@H]1OC(=O)[C@@H](C)[C@H](O[C@H]2C[C@@](C)(OC)[C@@H](O)[C@H](C)O2)[C@@H](C)[C@H](O)[C@@](C)(O[C@@H]2O[C@H](C)C[C@H](N(C)C)[C@H]2O)C[C@H](C)C(=O)[C@@H](C)[C@H](O)[C@@]1(C)O`, the relative growth was 0.427 (inactive). Regarding `Nc1ccc(/C=C/c2ccccc2)cc1`, the relative growth was 0.999 (inactive). For `O=C(/C=C/c1cccc(-c2cn(-c3cccc(C(=O)N4CCC5(CC4)C(=O)NCN5c4ccccc4)c3)nn2)c1)NO`, the relative growth was 0.972 (inactive).
